Screen size: about 220,000 compounds; about 910 (0.41%) were called active. This is one part of a sample in which actives are shown more often than they occur.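 The calls were made as follows: active = primary inhibition above the hit cutoff, then over 50% inhibition at one or more dose response concentrations (cut at about 23% in these data, passing the limit was not always enough); inconclusive = conflicting primary data, or primary hits not chosen for dose response; inactive = low primary inhibition, or under 50% at every dose.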 Potency and affinity values are given separately.
biological target: Aminopeptidase N (Plasmodium falciparum (isolate 3D7)) (UniProt O96935); assay: P. falciparum M1AAP inhibitors, biochemical, fluorogenic H-Leu-NHMec substrate, 1536-well (AID 1445); details: recombinant M1AAP, H-Leu-NHMec fluorogenic kinetic assay; at 30 µM, active compounds read high unless noted;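 also: plate controls were DMSO full reaction for no effect and no enzyme background for full effect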
Sequence (O96935 whole entry, looked up): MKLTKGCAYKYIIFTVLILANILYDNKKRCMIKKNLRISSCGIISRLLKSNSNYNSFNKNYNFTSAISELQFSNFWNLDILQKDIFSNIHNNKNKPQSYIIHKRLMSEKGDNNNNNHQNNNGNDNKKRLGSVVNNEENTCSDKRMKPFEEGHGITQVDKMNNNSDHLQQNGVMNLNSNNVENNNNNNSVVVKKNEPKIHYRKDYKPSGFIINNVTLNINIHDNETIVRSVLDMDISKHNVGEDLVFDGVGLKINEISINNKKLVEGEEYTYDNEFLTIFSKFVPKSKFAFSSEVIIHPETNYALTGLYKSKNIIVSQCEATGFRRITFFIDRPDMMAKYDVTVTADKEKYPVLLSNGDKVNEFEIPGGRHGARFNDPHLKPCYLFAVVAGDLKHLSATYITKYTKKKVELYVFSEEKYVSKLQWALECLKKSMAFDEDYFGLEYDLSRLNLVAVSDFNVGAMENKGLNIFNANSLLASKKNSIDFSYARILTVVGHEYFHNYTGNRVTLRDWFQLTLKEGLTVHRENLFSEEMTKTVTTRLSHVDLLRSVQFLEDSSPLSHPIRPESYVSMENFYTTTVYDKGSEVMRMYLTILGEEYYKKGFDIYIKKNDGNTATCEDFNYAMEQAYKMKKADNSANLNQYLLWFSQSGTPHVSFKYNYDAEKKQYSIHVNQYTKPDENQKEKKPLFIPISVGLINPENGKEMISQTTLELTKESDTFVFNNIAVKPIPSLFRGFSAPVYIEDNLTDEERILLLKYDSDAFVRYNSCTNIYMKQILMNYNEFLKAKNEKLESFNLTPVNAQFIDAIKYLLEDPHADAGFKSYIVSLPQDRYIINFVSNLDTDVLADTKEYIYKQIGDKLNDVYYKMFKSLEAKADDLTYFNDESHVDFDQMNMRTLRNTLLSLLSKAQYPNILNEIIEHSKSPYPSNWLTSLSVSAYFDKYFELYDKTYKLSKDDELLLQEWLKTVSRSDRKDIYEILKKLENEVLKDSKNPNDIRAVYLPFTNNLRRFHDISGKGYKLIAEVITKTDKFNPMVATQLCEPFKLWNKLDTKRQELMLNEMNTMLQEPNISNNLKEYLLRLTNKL

Compound | inhibition
CCOC(=O)c1ccc(NC(=O)COc2ccc(S(=O)(=O)N3CCCC3)cc2)cc1 | 10.4% (inactive)
O=C(Nc1cnc2sc3c(n2c1=O)CCCC3)c1ccc(F)cc1 | 23.9% (active)
Cc1ccc(N2C(=O)[C@@H]3C(C(=O)CN4C(=O)c5ccccc5C4=O)=NN[C@@H]3C2=O)c(C)c1 | 4.06% (inactive)
O=C(CSc1nnc(-c2cc3ccccc3cc2O)n1Cc1ccco1)N1CCc2ccccc2C1 | 10.2% (inactive)
CCOC(=O)C1=C(O)/C(=C/c2ccc(-c3ccccc3C(=O)O)o2)SC1=Nc1ccc(OC)cc1 | 26.2% (active)
C=C(C)c1cccc(C(C)(C)NC(=O)Nc2cc(C)ccn2)c1 | 14.8% (inactive)
O=C(c1cnn(-c2ccccc2)c1-n1cccc1)N1CCN(C2CCCCC2)CC1 | 2.13% (inactive)
CCN(CC)C(=O)CSc1nc(O)c(Cc2ccccc2)c(=O)n1-c1ccc(C)cc1 | 4.4% (inactive)
CSc1ccc(S(=O)(=O)NC(C)c2ccccc2)cc1 (stereo unspecified) | -2.61% (inactive)
COc1ccc(NS(=O)(=O)c2cccc(C(=O)N/N=C/c3ccc(O)cc3)c2)cc1 | 7.62% (inactive)
COc1ccc2cc(C(=O)C3CCCN(C(=O)CSc4nnc(C)o4)C3)ccc2c1 (stereo unspecified) | 12.3% (inactive)
C[N+]1(CCCOC(=O)C2(c3ccccc3)CCCC2)CCOCC1 | 12.4% (inactive)
CCN(CC(N)=O)S(=O)(=O)c1ccc(F)cc1 | 2.95% (inactive)
COC(=O)CCC(=O)N1CCOCCOCCOCC1 | 3.89% (inactive)
O=C1C(C2=NC(C(=O)O)C3C(=O)N(c4ccccc4)C(=O)C23)=C(O)c2ccccc21 (stereo unspecified) | 10.7% (inactive)
CCOC(=O)c1c(NC(=O)C2CCCO2)sc(C)c1C (stereo unspecified) | 2.42% (inactive)
CCOc1cc(/C=C2\SC(=Nc3ccccc3)N(c3ccccc3)C2=O)ccc1OCC(=O)O | 8.93% (inactive)
O=C(/C=C/c1cccc([N+](=O)[O-])c1)NCc1ccc2c(c1)OCO2 | 6.01% (inactive)
CCCN1C(=O)/C(=C/c2ccco2)SC1=Nc1ccc(OC)cc1 | 8.83% (inactive)
CCN(CC)C(C(=O)NC1CCCCC1)c1ccc(C)cc1 (stereo unspecified) | -1.29% (inactive)
N#CC(=NCc1cccnc1)C1=C(O)c2ccccc2C1=O | -2.18% (inactive)
O=Cc1ccc2cccnc2n1 | 3.17% (inactive)
O=C(Cc1ccccc1)Nn1c(-c2ccccc2)nc2ccccc2c1=O | 3.49% (inactive)
O=C(NCc1ccccc1)c1cc(-c2cccs2)on1 | -3.95% (inactive)
Cc1ccc(N2CC(C(=O)Nc3cccnc3)CC2=O)cc1 (stereo unspecified) | -4.99% (inactive)
O=S(=O)(Nc1ccc(O)c(Sc2nc3ccccc3s2)c1)c1ccc(F)cc1 | 7.05% (inactive)
